Bioassay records: PubChem BioAssay, National Center for Advancing Translational Sciences (NCATS)
An excerpt weighted towards active compounds, which were near 18% of everything screened.
TGFb inhibitor = blocks TGF-b signaling | HepG2 CAGA-GFP TGF-b/SMAD3 reporter, GFP fluorescence, 18 h; TGF-beta stimulated, 500 pg/mL final | Potency, µM (titrated, usually from 46.1 µM), for inactives: at the highest dose activity, negative = inhibition, actives largely listed as inhibitors | 410,000 compounds, 1.2% hits; also: potency is read from the fitted curve at half-maximal effect; % is scaled to controls: 0 for no effect and ±100 for the full control effect; nearly all actives have a fitted effect of over 65% in size
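Smad-responsive CAGA-GFP expression was quantified in HEPG2 cells exposed to compounds and 500 pg/mL final TGF-beta for 18 h at 37 degrees C; unstimulated wells defined full inhibition.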
TDP1 block = blocks human tyrosyl-DNA phosphodiesterase 1 | Q9NUW8 | recombinant TDP1, AlphaScreen DNA substrate cleavage | Potency, µM (series often up to 130 µM), inactives show top-dose activity change, negative = inhibition, actives largely listed as inhibitors | 350,000 compounds, 0.28% hits; also: potency is read from the fitted curve at half-maximal effect; % is scaled to controls: 0 for no effect and ±100 for the full control effect; nearly all actives have a fitted effect of over 40% in size
Target sequence (Q9NUW8 whole entry, looked up): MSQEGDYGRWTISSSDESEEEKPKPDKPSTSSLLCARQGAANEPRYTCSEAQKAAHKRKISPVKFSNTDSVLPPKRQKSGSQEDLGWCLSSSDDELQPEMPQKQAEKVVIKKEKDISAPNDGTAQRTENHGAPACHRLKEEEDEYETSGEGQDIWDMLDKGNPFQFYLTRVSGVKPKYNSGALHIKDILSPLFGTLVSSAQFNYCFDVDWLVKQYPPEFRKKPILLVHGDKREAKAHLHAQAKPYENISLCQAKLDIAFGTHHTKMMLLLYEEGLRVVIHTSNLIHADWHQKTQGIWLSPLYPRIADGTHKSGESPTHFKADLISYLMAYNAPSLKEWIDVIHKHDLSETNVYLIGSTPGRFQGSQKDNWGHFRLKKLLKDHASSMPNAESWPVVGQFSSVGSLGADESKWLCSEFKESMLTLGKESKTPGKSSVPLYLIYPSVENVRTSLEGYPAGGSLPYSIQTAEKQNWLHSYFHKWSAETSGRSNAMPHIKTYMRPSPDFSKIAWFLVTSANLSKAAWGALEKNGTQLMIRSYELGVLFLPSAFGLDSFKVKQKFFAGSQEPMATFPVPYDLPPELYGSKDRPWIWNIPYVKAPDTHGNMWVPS
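Here, a 5' biotin and 3' phosphotyrosine-FITC DNA oligonucleotide reports Tdp1 activity: intact substrate bridges AlphaScreen beads, while cleavage leaves a 3' phosphate and drops signal. All incubations at room temperature.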
HepG2 viability = kills HepG2 cells in TGF-b inhibitor counter-screen; HepG2 CAGA-GFP viability, ATP luminescence, 18 h; Potency, µM (doses to about 46.1 µM), for inactives: at the highest dose activity change, negative = cytotoxicity, most hits filed as cytotoxic; 410,000 compounds, 0.76% hits; also: potency is read from the fitted curve at half-maximal effect
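HepG2 CAGA-GFP cells (1000/well, DMEM with 1% FBS) received compound, then TGF-beta at 500 pg/mL final, and were incubated 18 hours at 37 degrees C. Viability was read by CellTiter-Glo luminescence. Media-only wells were set as complete cell-killing and DMSO as no toxicity.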
DT40 TDP1 no CPT = qHTS for Inhibitors of human tyrosyl-DNA phosphodiesterase 1 (TDP1): qHTS in cells in absence of CPT. DT40 Tdp1-/- hTDP1 cells, no CPT, ATP luminescence, 48 h. Potency, µM (top dose mostly 46.2 µM), for inactives: top-dose activity change, negative = growth inhibition, usual class: inhibitors. 420,000 compounds, 15% hits; also: potency is read from the fitted curve at half-maximal effect; % is scaled to controls: 0 for no effect and ±100 for the full control effect; nearly all actives have a fitted effect of over 55% in size
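Growth of hTDP1-complemented DT40 Tdp1-knockout cells is measured by ATP luminescence after at least 48 hr compound exposure at 37 °C, with DMSO substituting for the 20 nM CPT used in the parallel screen.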
IL1B secr inh = inflammasome signaling inhibition, IL-1 beta readout | AID 743279 | THP-1 LPS/ATP IL-1B secretion, AlphaLISA, 16 h; active compounds read low | activity change, % at 57.5 µM | 360,000 compounds, 4.7% hits; in the data active = activity change below about -50%; inconclusive = mostly about -30% to -49%; also: % is scaled to controls: 0 for no effect and ±100 for the full control effect
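THP-1 cells pretreated 1 hr with compounds (up to 57.5 uM final), then stimulated with LPS (250 ng/mL final) plus ATP (1.25 mM final); secreted IL-1B measured by AlphaLISA after 16 hr, decreased signal indicating inhibition.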
DT40 TDP1 CPT = growth inhibition of DT40 Tdp1-/-;hTDP1 cells with camptothecin (screen for TDP1 inhibitors) | chicken DT40 Tdp1-/-;hTDP1 cells + 20 nM CPT, ATP luminescence, 48 h | Potency, µM (series often up to 46.2 µM), for the others: at the highest dose activity change, negative = growth inhibition, actives largely listed as inhibitors | 420,000 compounds, 12% hits | AID 686979; also: potency is read from the fitted curve at half-maximal effect; % is scaled to controls: 0 for no effect and ±100 for the full control effect; nearly all actives have a fitted effect of over 55% in size
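Chicken DT40 Tdp1-/- cells complemented with human TDP1, 400 cells/well, exposed to compounds plus 20 nM camptothecin for at least 48 h at 37 C; viability read as ATP content by CellTiter-Glo luminescence.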
Active calls of the source: *; ? = inconclusive; . = no result given; [ ] = dose if it differs, or a comment. Unless noted, calls follow the shape of the dose curve; as a rule, active = well fitted curve in the direction sought with a large enough effect; inconclusive = small, poorly fitted or top-dose-only effect, or another doubt; inactive = no such curve, though single readings can be large; an effect the other way counts as inactive or inconclusive.

SMILES	TGFb inhibitor	TDP1 block	HepG2 viability	DT40 TDP1 no CPT	IL1B secr inh	DT40 TDP1 CPT
Cc1cc2c(cc1NC(=O)c1ccc(C(C)(C)C)cc1)n(C)c(=O)c(=O)n2C	-23.8%	5.8%	-3.9%	25.9µM*	.	23.1µM*
Cc1ccc(-n2cc3c(-c4cccc(Br)c4)nnc(C)c3n2)cc1	?	5.3%	-38.3%	?	-23.1	25.9µM*
CC(OCc1ccccc1)C(NC(=O)OC(C)(C)C)C(=O)NC1COC2CC(n3cc(F)c(=O)[nH]c3=O)OC12 (stereo not given)	1.4%	12.1%	-10.1%	.	.	.
CCn1ccnc1CC1COc2ccccc2O1 (stereo not given)	13.6%	11.8%[56.1 µM]	-2.5%	-12.0%	-6.0	2.0%
Cc1ccc(C(=O)c2c3ccc(C(F)(F)F)cc3nn2CCC(N)=O)cc1	?	-2.7%	-78.4%	-28.8%	20.4	?
Cc1ccccc1C(=O)N1CCC(C(=O)Nc2ccc(C)c(S(=O)(=O)N3CCCCC3)c2)CC1	?	2.6%	-36.6%	5.8µM*	-26.0	13µM*
CCN(CC)S(=O)(=O)c1ccc(N=Nc2c(N)[nH]c(=O)[nH]c2=O)cc1	-16.4%	1.4%	-9.2%	?	-4.7	-19.3%
Clc1ccc(-c2c[n+]3c(n2-c2ccccc2)SCC3)cc1	-17.0%	3.6%	-1.8%	?	?	?
CCCCOC(=O)Cn1c(=N)n(CCN2CCOCC2)c2ccccc21	6.6%	.	-2.7%	-17.1%	20.3	9.2%
CN(c1nc2ccccc2nc1Cl)S(=O)(=O)c1ccccc1	-13.2%	.	-2.1%	23.1µM*	-6.1	?
Cc1ccc(CN2CCSc3ccc(C(=O)Nc4ccc(C)cc4)cc32)cc1	-8.7%	1.3%	-21.2%	16.4µM*	.	16.4µM*
O=C(NCCc1ccc(F)cc1)Nc1ccc2c(c1)OCO2	0.0%	3.6%	-6.5%	?	?	18.4µM*
Cc1ccccc1Nc1nc(N)c2ccccc2n1	-8.6%	0.0%	11.2µM*	?	-96.0*	?
Cc1ccc(NC(=O)CSc2nc(N)c3cc4c(nc3n2)CCCC4)cc1	-4.5%	7.9%	-33.4%	?	16.6	16.4µM*
CC(C)CCN(Cc1ccco1)C(=O)Cn1ncc2c([nH]c3ccccc32)c1=O	-13.5%	0.0%	-28.3%	?	.	?
c1ccc(-c2nc(-c3cccnc3)cs2)cc1	-11.6%	.	-22.4%	-16.5%	23.6	-10.0%
CCOC(=O)c1c(CN2CCN(Cc3ccccc3)CC2)n(C)c2cc(Br)c(OC)cc12	0.0%	0.7%	-0.3%	16.4µM*	-10.1	?
CCc1ccc2c(O)c3c(cc2c1C(=O)OC)C(=O)c1c(O)ccc(O)c1C3=O	.	-10.6%	.	0.7%	.	-9.9%
Cc1ccc2nc(-c3ccc(C)o3)c(Nc3ccccc3)n2c1	.	3.7%	.	4.47µM*	.	3.55µM*
COc1cccc(CNC(=O)C2CCN(S(=O)(=O)c3ccc4c(c3)OCCO4)CC2)c1	36.9%	1.0%	2.5%	-15.5%	-5.0	-24.4%
CCn1nc(C)cc1C(=O)N1CCCC(C(=O)c2ccc3ccccc3c2)C1 (stereo not given)	?	.	-44.7%	7.31µM*	-16.6	11.6µM*
COc1ccccc1OCCSc1nc2ccccc2n1CC(=O)O	-19.0%	.	0.7%	-9.6%	-9.3	-7.0%
COCC(=O)N[C@@H]1c2cc(OC)c(OC)cc2C[C@H]1OCc1ccccc1	-1.1%	0.1%[56.1 µM]	-6.2%	-16.7%	6.3	-11.2%
CSc1ccc(CCNC(=O)CN2C(=O)COc3ccc(S(=O)(=O)N4CCCC4)cc32)cc1	?	5.8%	-3.2%	?	.	23.1µM*
COC(=O)CSc1nsc(SCC(=O)OC)c1C#N	-25.6%	1.0%	-32.4%	-19.0%	-99.6*	-32.6%
SMILES	TGFb inhibitor	TDP1 block	HepG2 viability	DT40 TDP1 no CPT	IL1B secr inh	DT40 TDP1 CPT
Cc1ccccc1N/N=C/c1c(C)nc2ccccn12	2.6%	.	-5.0%	?	0.0	?
CN(C(=O)CSc1cn(CC(=O)N2CCCCC2)c2ccccc12)c1ccccc1	?	-5.1%	-17.7%	?	.	?
Cc1noc(/C=C/c2ccco2)c1S(=O)(=O)N1CCC(C(=O)N(C)Cc2ccccc2)CC1	?	3.9%	-29.6%	-24.7%	?	?
COc1ccc(-c2noc(COc3ccccc3OC)n2)cc1OC	16.6%	-1.1%	-4.8%	?	-29.4	16.4µM*
O=C(c1ccc2c(c1)OCCO2)N(Cc1cccnc1)c1nc2c(Cl)cccc2s1	?	10.8%	-20.1%	23.1µM*	.	?
Cc1cccc(C)c1-n1ncc(C(=O)Nc2ccc3c(c2)OCO3)c1C1CCN(C(=O)OC(C)(C)C)CC1	-25.2%	7.4%	-37.1%	?	.	?
O=C(NCCO)c1cc2c([nH]c3ccccc32)c(-c2ccc(F)cc2)n1	-7.3%	.	-19.2%	16.4µM*	-93.4*	?
CC(C)Cc1ccc(C(C)C(=O)Nc2ccccc2O)cc1 (stereo not given)	?	.	-49.0%	8.2µM*	-94.6*	8.2µM*
COc1ccc(NC(=O)CC2C(=O)N(c3ccc(C)cc3)C(=O)N2Cc2ccc(C)cc2)cc1 (stereo not given)	0.2%	3.8%	0.5%	?	.	-9.8%
COCCn1c(=O)sc2ccccc2c1=O	-1.7%	-2.9%	4.7%	?	64.7	20.6µM*
CCn1cnc2cc(NCc3nc4ccccc4n3C)ccc21	-1.0%	6.5%	-44.8%	?	-6.2	-15.3%
COc1ccc(NC(=O)c2oc3ccc(S(=O)(=O)N4CCCCC4)cc3c2C)cc1	49.3%	5.2%	20.5%	?	.	?
CCOC(=O)c1c(NC(=O)CSc2cn(CCNC(=O)c3ccccc3F)c3ccccc23)sc2c1CCCC2	2.9%	1.9%	-22.1%	16.4µM*	.	16.4µM*
O=C(N/N=C/c1ccco1)c1ccccc1OCc1ccc(Br)cc1	-16.4%	6.8%	-21.2%	23.1µM*	-5.3	20.6µM*
CCc1ccc(/C=C2\SC(=S)N(CCCC(=O)N(CCO)c3ccccc3)C2=O)cc1	?	.	-107.9%	16.4µM*	-70.3*	?
Cc1cc(C)n(C(=O)c2ccc(C)c(S(=O)(=O)N3CCCCC3)c2)n1	15.9%	1.8%	-13.6%	-13.9%	5.0	-19.3%
CN(Cc1ccc(C(C)(C)C)cc1)C(=O)c1ccc2c(c1)OCO2	1.3%	-6.7%	-14.3%	?	-18.0	-11.2%
